In PubChem BioAssay (Tox21):
Values without a mark were called inactive. Results filed as inconclusive are left out. Entries that show only a call come without a potency. The source made the active and inactive calls. Unless noted, the call rests on the fitted dose curve; in most records, active means well fitted curve in the direction sought with a large enough effect in the repeat runs; inconclusive means weak or mixed curves; inactive means no such curve, though single readings can be large; an effect the other way counts as inactive or inconclusive.

What was measured:
[1] = qHTS assay to test for compound auto fluorescence at 535 nm (green) in HEK293 cells (AID 720680)
[2] = qHTS assay to test for compound auto fluorescence at 460 nm (blue) in HEK293 cell free culture (AID 720681)
Outline: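 Blue fluorescence (Ex 405/Em 460 nm, triamterene-equivalent) was read immediately after pin transfer of compound or DMSO into medium (DMEM, 10% FBS) without cells.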

[3] = qHTS assay to test for compound auto fluorescence at 535 nm (green) in HEK293 cell free culture (AID 720682)
Outline: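 Measurement is a direct plate read of green fluorescence (485 nm in, 535 nm out) after compound addition to serum-supplemented DMEM lacking cells, with fluorescein used to express intensities.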

[4] = qHTS assay to test for compound auto fluorescence at 590 nm (red) in HEK293 cell free culture (AID 720683)
Outline: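 Red-channel autofluorescence of compounds in culture medium (DMEM, 10% FBS), no cells, measured at 540/590 nm. Rose Bengal sodium is the reference fluorophore for equivalence.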

[5] = qHTS assay to test for compound auto fluorescence at 590 nm (red) in HepG2 cell free culture (AID 720684)
Outline: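 No cells present: MEM + 10% FBS only. Compound pinned in, red label read (540/590 nm). Activity = fluorescence equivalent to Rose Bengal sodium.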

[6] = qHTS assay to test for compound auto fluorescence at 460 nm (blue) in HepG2 cell free culture (AID 720685)
Outline: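 Cell-free plates of MEM plus 10% FBS received 23 nL compound or DMSO vehicle; blue-channel (405/460 nm) intensity scored against triamterene as reference fluorophore.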

[7] = qHTS assay to test for compound auto fluorescence at 460 nm (blue) in HepG2 cells (AID 720687)
Outline: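 Blue-channel autofluorescence (Ex/Em 405/460 nm, triamterene-equivalent) was measured after 1 hr compound exposure at 37 C, 5% CO2. Cells were HepG2, plated overnight at 37 C in MEM plus 10% FBS.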

[8] = qHTS assay to identify small molecule antagonists of the glucocorticoid receptor (GR) signaling pathway - cell viability counter screen (AID 720693); further: nearly all actives have a fitted effect of over 55% in size
[9] = qHTS assay for identifying genotoxic compounds that show differential cytotoxicity against isogenic chicken DT40 cell lines with known DNA damage response pathways - Rev3 mutant cell line (AID 743014); further: nearly all actives have a fitted effect of over 55% in size; further: potency means the concentration at half of the fitted maximal effect
[10] = qHTS assay for identifying genotoxic compounds that show differential cytotoxicity against isogenic chicken DT40 cell lines with known DNA damage response pathways - Rad54/Ku70 mutant cell line (AID 743015); further: nearly all actives have a fitted effect of over 60% in size; further: potency means the concentration at half of the fitted maximal effect
[11] = qHTS assay to identify small molecule antagonists of the androgen receptor (AR) signaling pathway - cell viability counter screen (AID 743033; further: nearly all actives have a fitted effect of over 45% in size)
[12] = qHTS assay to identify small molecule antagonists of the androgen receptor (AR) signaling pathway using the MDA cell line - cell viability counter screen (AID 743041; further: nearly all actives have a fitted effect of over 45% in size)
Outline: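 Using the breast carcinoma line MDA-kb2 AR-luc, test chemicals were co-incubated with R1881 for 16 h; CellTiter-Fluor reagent, added at 15.5 h, provided a fluorescence measure of live cells.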

[13] = qHTS assay to identify small molecule antagonists of the thyroid receptor (TR) signaling pathway - cell viability counter screen (AID 743064); further: nearly all actives have a fitted effect of over 50% in size; further: potency means the concentration at half of the fitted maximal effect
Outline: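 Compounds were tested on GH3.TRE-Luc cells in the presence of T3 at 1 nM final. Following 23.5 h at 37 °C, cell viability was quantified by CellTiter-Fluor.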

[14] = molecular target: Glucocorticoid receptor (Homo sapiens) (UniProt P04150); experiment: qHTS assay to identify small molecule agonists of the glucocorticoid receptor (GR) signaling pathway (AID 720691; active means well fitted activation curve with a large enough effect in the signal ratio in the repeat runs, not every such curve was filed as active; the % refers to the signal ratio)
Glucocorticoid receptor (Homo sapiens), sequence (P04150 whole entry, looked up): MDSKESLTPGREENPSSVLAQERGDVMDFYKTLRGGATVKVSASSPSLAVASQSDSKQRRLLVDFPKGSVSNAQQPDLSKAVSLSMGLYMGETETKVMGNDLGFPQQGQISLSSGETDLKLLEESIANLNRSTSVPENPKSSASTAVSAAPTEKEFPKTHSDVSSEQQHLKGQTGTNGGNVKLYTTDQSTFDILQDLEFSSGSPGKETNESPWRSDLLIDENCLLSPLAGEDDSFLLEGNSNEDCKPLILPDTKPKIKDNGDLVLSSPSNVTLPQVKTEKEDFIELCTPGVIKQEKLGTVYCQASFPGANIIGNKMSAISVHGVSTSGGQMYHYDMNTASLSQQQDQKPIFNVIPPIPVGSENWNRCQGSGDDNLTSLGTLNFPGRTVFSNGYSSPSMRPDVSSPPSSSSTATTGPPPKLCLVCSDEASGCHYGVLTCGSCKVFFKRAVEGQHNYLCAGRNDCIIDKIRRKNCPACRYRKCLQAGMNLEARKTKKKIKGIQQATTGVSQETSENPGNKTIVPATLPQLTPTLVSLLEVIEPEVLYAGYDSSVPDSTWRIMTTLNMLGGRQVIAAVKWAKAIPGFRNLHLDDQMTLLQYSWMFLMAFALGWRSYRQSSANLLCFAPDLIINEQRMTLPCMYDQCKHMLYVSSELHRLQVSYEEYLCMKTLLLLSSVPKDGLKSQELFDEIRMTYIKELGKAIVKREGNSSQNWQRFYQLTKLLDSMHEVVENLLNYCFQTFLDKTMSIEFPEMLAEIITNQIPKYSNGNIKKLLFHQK
Outline: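 A HeLa cervical cancer line expressing GR and a glucocorticoid response element-driven beta-lactamase gene is treated with compounds for 18 h; LiveBLAzer B/G FRET substrate is then applied and fluorescence read.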

[15] = molecular target: Glucocorticoid receptor (Homo sapiens) (UniProt P04150); experiment: qHTS assay to identify small molecule antagonists of the glucocorticoid receptor (GR) signaling pathway (AID 720692; active means well fitted inhibition curve with a large enough effect in the signal ratio in the repeat runs, not every such curve was filed as active; the % refers to the signal ratio)
Outline: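 GRE-bla HeLa line, dex-stimulated (5 nM final). Compound exposure 18 h, 37 C. Beta-lactamase FRET read after 2 h RT substrate.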

[16] = qHTS assay for identifying genotoxic compounds that show differential cytotoxicity against isogenic chicken DT40 cell lines with known DNA damage response pathways - wild type cell line (AID 743012); further: nearly all actives have a fitted effect of over 60% in size; further: potency means the concentration at half of the fitted maximal effect
Outline: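 300 wt DT40 cells/well; cpd (DMSO) pintool-transferred after ~0.5 h at 37 C/5% CO2; 40 h incubation; CellTiter-Glo added, 30 min RT; luminescence read.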

[17] = molecular target: Androgen receptor (Homo sapiens) (UniProt P10275); experiment: qHTS assay to identify small molecule antagonists of the androgen receptor (AR) signaling pathway (AID 743035; active means well fitted inhibition curve with a large enough effect in the signal ratio in the repeat runs, not every such curve was filed as active; the % refers to the signal ratio; further: potency means the concentration at half of the fitted maximal effect)
Androgen receptor (Homo sapiens), sequence (P10275 whole entry, looked up): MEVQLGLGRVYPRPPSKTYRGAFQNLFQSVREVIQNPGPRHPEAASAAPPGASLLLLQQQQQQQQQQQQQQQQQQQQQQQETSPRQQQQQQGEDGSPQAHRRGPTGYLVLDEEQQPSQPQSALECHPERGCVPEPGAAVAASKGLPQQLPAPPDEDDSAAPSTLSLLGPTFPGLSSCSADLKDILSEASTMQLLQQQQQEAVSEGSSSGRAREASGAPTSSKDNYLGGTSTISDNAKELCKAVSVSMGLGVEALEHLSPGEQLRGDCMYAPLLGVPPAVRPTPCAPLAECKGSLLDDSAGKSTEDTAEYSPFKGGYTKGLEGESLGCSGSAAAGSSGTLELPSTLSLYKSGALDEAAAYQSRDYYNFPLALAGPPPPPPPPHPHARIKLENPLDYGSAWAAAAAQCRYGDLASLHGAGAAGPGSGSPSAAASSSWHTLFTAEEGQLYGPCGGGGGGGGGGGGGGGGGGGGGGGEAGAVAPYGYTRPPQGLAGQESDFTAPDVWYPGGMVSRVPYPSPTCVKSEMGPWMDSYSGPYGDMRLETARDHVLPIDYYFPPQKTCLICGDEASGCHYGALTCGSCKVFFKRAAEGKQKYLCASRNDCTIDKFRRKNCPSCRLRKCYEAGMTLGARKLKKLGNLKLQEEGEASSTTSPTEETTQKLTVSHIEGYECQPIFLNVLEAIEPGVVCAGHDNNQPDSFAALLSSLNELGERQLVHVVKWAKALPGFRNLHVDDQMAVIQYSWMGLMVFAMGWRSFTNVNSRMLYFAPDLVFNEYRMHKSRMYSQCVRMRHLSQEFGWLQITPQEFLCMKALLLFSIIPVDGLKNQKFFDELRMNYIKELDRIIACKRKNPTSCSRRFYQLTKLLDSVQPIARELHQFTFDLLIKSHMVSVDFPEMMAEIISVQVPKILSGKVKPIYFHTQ
Outline: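 In this cell-based reporter screen, compounds were tested in concentration series against R1881-activated HEK293 cells expressing beta-lactamase under UAS control; after 16 h at 37C, FRET substrate was added and fluorescence read 2 h later.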

[18] = qHTS assay to test for compound auto fluorescence at 535 nm (green) in HepG2 cell free culture (AID 720686)
[19] = molecular target: Androgen receptor (Homo sapiens) (UniProt P10275); experiment: qHTS assay to identify small molecule antagonists of the androgen receptor (AR) signaling pathway using the MDA cell line (AID 743042; further: nearly all actives have a fitted effect of over 55% in size; further: potency means the concentration at half of the fitted maximal effect)
Outline: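 Antagonist mode: compounds plus R1881 agonist added to MDA-kb2 AR-luc cells, incubated 16 h at 37C. Luciferase reporter luminescence quantified, with multiplexed CellTiter-Fluor readout for cell viability.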

| SMILES | outcome [1] | Potency [2] | outcome [3] | outcome [4] | outcome [5] | Potency [6] | Potency [7] | Potency [8] | Potency [9] | Potency [10] | Potency [11] | Potency [12] | Potency [13] | Potency [14] | Potency [15] | Potency [16] | Potency [17] | outcome [18] | Potency [19] |
| --- | --- | --- | --- | --- | --- | --- | --- | --- | --- | --- | --- | --- | --- | --- | --- | --- | --- | --- | --- |
| CC[C@H](NC(=O)c1cc(F)ccc1NS(=O)(=O)c1cccc2cccnc12)c1ccccc1 | inactive | inactive | inactive | inactive | inactive | inactive | inactive | inactive | 57.9 µM (active) | 64.9 µM (active) | inactive | inactive | inactive | – | – | – | – | – | – |
| CCC1(C)CC(=O)NC1=O (stereo not drawn) | inactive | inactive | inactive | inactive | inactive | inactive | inactive | – | – | inactive | inactive | inactive | inactive | inactive | inactive | inactive | – | – | – |
| CC(C)CCCCCCOC(=O)CCCCC(=O)OCCCCCCC(C)C | inactive | inactive | inactive | inactive | inactive | inactive | inactive | inactive | 30.6 µM (active) | – | inactive | inactive | – | inactive | inactive | inactive | – | – | – |
| Fc1c(F)c(F)c(Br)c(F)c1F | inactive | inactive | inactive | inactive | inactive | inactive | inactive | inactive | inactive | – | inactive | inactive | inactive | – | – | inactive | – | – | – |
| CCCOC(=O)c1ccc(N)cc1 | inactive | inactive | inactive | inactive | inactive | inactive | inactive | – | – | 23.7 µM (active) | inactive | inactive | – | inactive | – | inactive | – | – | – |
| CCCCC/C(=C\c1ccccc1)CO | inactive | inactive | inactive | inactive | inactive | inactive | inactive | inactive | – | – | – | inactive | 48 µM (active) | – | – | – | – | – | – |
| Cc1c(C(=O)NN2CCCCC2)nn(-c2ccc(Cl)cc2Cl)c1-c1ccc(Cl)cc1 | inactive | inactive | inactive | inactive | inactive | inactive | inactive | inactive | 11.9 µM (active) | 11.9 µM (active) | inactive | inactive | 16.8 µM (active) | inactive | – | 11.9 µM (active) | 19 µM (active) | – | – |
| CCC(Cc1ccccc1)(C(=O)c1ccc(N2CCOCC2)cc1)N(C)C (stereo not drawn) | inactive | inactive | inactive | inactive | inactive | inactive | inactive | – | 4.33 µM (active) | 9.69 µM (active) | – | inactive | inactive | – | – | 7.7 µM (active) | – | – | – |
| O=C(CCC1CCN(Cc2ccccc2)CC1)c1ccc2c(c1)NCCCC2 | inactive | inactive | – | inactive | inactive | inactive | inactive | inactive | 2.98 µM (active) | – | inactive | – | – | – | – | 2.37 µM (active) | inactive | inactive | 29.8 µM (active) |
| O=C(CCCCCCCCC#CI)Oc1ccccc1 | inactive | inactive | – | inactive | inactive | inactive | inactive | inactive | inactive | – | inactive | inactive | inactive | inactive | inactive | inactive | inactive | inactive | inactive |
| O=C(O)c1cccc(O)c1 | inactive | inactive | – | inactive | inactive | inactive | inactive | inactive | inactive | – | inactive | inactive | inactive | – | – | inactive | – | inactive | – |
| CC1=C(C=O)C(C)(C)CCC1 | inactive | inactive | – | inactive | inactive | inactive | inactive | inactive | inactive | inactive | inactive | inactive | inactive | inactive | inactive | inactive | – | inactive | – |
